About 79,000 compounds went through this panel and 15% of them were active in at least one assay; those are over-represented in the sample as a whole. Calls of active or inactive are those of the source. Cut-off read from the data, not from the text of the source: active = growth inhibition above about 70%; inactive = the rest.
Legend:
[1] = NCI Yeast Anticancer Drug Screen. Data for the rad52 strain (AID 147);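 note: 0% = growth of vehicle-treated control cultures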; settings: S. cerevisiae rad52 mutant growth inhibition, stronger effect = higher value
Procedure, shortened: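 Vehicle-treated cultures served as the reference for growth inhibition of compound-exposed yeast bearing a DNA repair mutation.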

[2] = NCI Yeast Anticancer Drug Screen. Data for the wt1 strain (AID 149);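 note: 0% = growth of vehicle-treated wt1 cultures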; settings: S. cerevisiae wt1 strain (SPY 50644) growth inhibition, stronger effect = higher value
Procedure, shortened: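 Readout: yeast growth inhibition, normalised to vehicle controls, in the wt1 strain exposed to test compounds.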

[3] = NCI Yeast Anticancer Drug Screen. Data for the rad50EPP+ strain (AID 151);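 note: 0% = growth of vehicle-treated control cultures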; settings: S. cerevisiae rad50 mutant strain, stronger effect = higher value
Procedure, shortened: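 In this screen, rad50EPP+ yeast were exposed to compounds. Growth inhibition was scored against vehicle-treated controls.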

[4] = NCI Yeast Anticancer Drug Screen. Data for the mgt1 strain (AID 153); settings: S. cerevisiae mgt1 mutant growth inhibition, stronger effect = higher value
Procedure, shortened: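 mgt1 strain exposed; growth vs vehicle control recorded as inhibition.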

[5] = NCI Yeast Anticancer Drug Screen. Data for the rad50 strain (AID 155);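 note: 0% = growth of vehicle-only cultures of the same strain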; settings: S. cerevisiae rad50 strain growth inhibition, stronger effect = higher value
Procedure, shortened: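 Compounds were tested on a yeast strain with an engineered DNA damage repair alteration; the reported value is growth inhibition normalised to vehicle treatment.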

[6] = NCI Yeast Anticancer Drug Screen. Data for the mec2-1 strain (AID 157); settings: S. cerevisiae mec2-1 strain, stronger effect = higher value
Procedure, shortened: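 Vehicle-treated cultures served as reference for growth inhibition of compound-exposed mec2-1 yeast.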

[7] = NCI Yeast Anticancer Drug Screen. Data for the rad14 strain (AID 159);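 note: 0% = growth of vehicle-treated control cultures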; settings: S. cerevisiae rad14 strain growth inhibition, stronger effect = higher value
Procedure, shortened: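 Compound-treated yeast with a defined DNA-repair lesion; growth inhibition normalised to vehicle-treated cultures.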

[8] = NCI Yeast Anticancer Drug Screen. Data for the sgs1 mgt1 strain (AID 161);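 note: 0% = growth of cultures given vehicle only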; settings: S. cerevisiae sgs1 mgt1 strain, stronger effect = higher value
Procedure, shortened: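 Mutant yeast exposed to compound; growth scored against vehicle-only wells.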

[9] = NCI Yeast Anticancer Drug Screen. Data for the CLN2oe strain (AID 163);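 note: 0% = growth of vehicle-only control cultures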; settings: S. cerevisiae CLN2oe strain, stronger effect = higher value
Procedure, shortened: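 Inhibition relative to vehicle-treated yeast is reported. Cells: strain with genetic alteration in cell-cycle control, grown with compound.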

[10] = NCI Yeast Anticancer Drug Screen. Data for the cln2 rad14 strain (AID 165);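 note: 0% = growth equal to vehicle treated cultures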; settings: S. cerevisiae cln2 rad14 strain, stronger effect = higher value
Procedure, shortened: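 Each compound was tested on cln2 rad14 yeast. Inhibition of growth was calculated against vehicle-exposed controls.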

[11] = NCI Yeast Anticancer Drug Screen. Data for the bub3 strain (AID 167); settings: S. cerevisiae bub3 mutant strain, stronger effect = higher value
Procedure, shortened: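 Growth of a checkpoint-deficient yeast mutant is measured after compound exposure. Values represent inhibition relative to vehicle.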

[12] = NCI Yeast Anticancer Drug Screen. Data for the wt2 strain (AID 169);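 note: 0% = growth of vehicle-treated yeast cultures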; settings: S. cerevisiae wt2 strain growth inhibition, stronger effect = higher value
Procedure, shortened: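 Inhibition of yeast growth was determined after compound treatment, normalised to controls receiving only vehicle.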

[13] = NCI Yeast Anticancer Drug Screen. Data for the mlh1 strain (AID 171);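 note: 0% = growth of vehicle-treated control cultures of the same strain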; settings: S. cerevisiae mlh1 strain growth inhibition, stronger effect = higher value
Procedure, shortened: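 Vehicle-normalised growth inhibition of a repair- or checkpoint-altered yeast strain following compound treatment.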

[14] = NCI Yeast Anticancer Drug Screen. Data for the sgs1 strain (AID 173);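 note: 0% = growth of vehicle-only control cultures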; settings: S. cerevisiae sgs1 mutant, stronger effect = higher value
Procedure, shortened: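 Screen format: yeast with repair or checkpoint alterations, compound exposure, growth read relative to vehicle.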

[15] = NCI Yeast Anticancer Drug Screen. Data for the mlh1 rad18 strain (AID 175); settings: S. cerevisiae mlh1 rad18 strain growth inhibition, stronger effect = higher value
Procedure, shortened: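 Vehicle-treated cultures served as the reference for growth inhibition in a yeast strain carrying DNA damage repair alterations exposed to each compound.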

[16] = NCI Yeast Anticancer Drug Screen. Data for the rad18 strain (AID 177); settings: S. cerevisiae rad18 mutant growth inhibition, stronger effect = higher value
Procedure, shortened: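 Test articles were incubated with altered yeast defective in DNA damage repair. Results are given as inhibition of growth versus vehicle.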

[17] = at 5.0 µM (retest, dose inferred, filed as 0.5)
[18] = at 50.0 µM (retest, dose inferred, filed as 5.0)

Measured: growth inhibition

Cc1c(N)nc([C@H](CC(N)=O)NC[C@H](N)C(N)=O)nc1C(=O)N[C@H](C(=O)N[C@H](C)[C@@H](O)[C@H](C)C(=O)N[C@H](C(=O)NCCc1nc(-c2nc(C(=O)NCCC[S+](C)C)cs2)cs1)[C@@H](C)O)C(OC1OC(CO)C(O)C(O)C1OC1OC(CO)C(O)C(OC(N)=O)C1O)c1cnc[nH]1 (stereo partly specified)
active: [1]; at 33.0 µM 91% | [1]; at 100.0 µM 96% | [2]; at 100.0 µM 74% | [3]; at 100.0 µM 94% | [4]; at 100.0 µM 91% | [5]; [17] 98% | [5]; at 33.0 µM 94% | [5]; [18] 99% | [5]; at 50.0 µM 93.2% | [5]; at 100.0 µM 95% | [6]; [17] 99% | [6]; [18] 99% | [6]; at 50.0 µM 93.5% | [6]; at 100.0 µM 94% | [7]; at 33.0 µM 78% | [7]; at 100.0 µM 95% | [8]; [17] 98% | [8]; [18] 99% | [8]; at 50.0 µM 93.3% | [9]; at 100.0 µM 94% | [10]; [17] 96% | [10]; [18] 98% | [10]; at 50.0 µM 89.8% | [11]; [17] 98% | [11]; [18] 99% | [11]; at 50.0 µM 93.7% | [11]; at 100.0 µM 91% | [12]; at 100.0 µM 93% | [13]; at 100.0 µM 95% | [14]; at 33.0 µM 77% | [14]; at 100.0 µM 96% | [15]; [17] 99% | [15]; [18] 99% | [15]; at 50.0 µM 92.8% | [16]; at 33.0 µM 94% | [16]; at 100.0 µM 97%
inactive: [1]; at 1.2 µM 7% | [1]; at 3.7 µM 19% | [1]; at 11.0 µM 54% | [2]; at 1.2 µM 0% | [2]; at 3.7 µM 1% | [2]; at 11.0 µM 11% | [2]; at 33.0 µM 27% | [3]; at 1.2 µM 0% | [3]; at 3.7 µM 7% | [3]; at 11.0 µM 31% | [3]; at 33.0 µM 68% | [4]; at 1.2 µM -3% | [4]; at 3.7 µM 2% | [4]; at 11.0 µM 11% | [4]; at 33.0 µM 35% | [5]; at 1.2 µM 8% | [5]; at 3.7 µM 27% | [5]; at 11.0 µM 63% | [6]; at 1.2 µM 1% | [6]; at 3.7 µM 12% | [6]; at 11.0 µM 29% | [6]; at 33.0 µM 52% | [7]; at 1.2 µM 4% | [7]; at 3.7 µM 11% | [7]; at 11.0 µM 29% | [9]; at 1.2 µM 2% | [9]; at 3.7 µM -7% | [9]; at 11.0 µM 14% | [9]; at 33.0 µM 43% | [11]; at 1.2 µM -2% | [11]; at 3.7 µM 2% | [11]; at 11.0 µM 14% | [11]; at 33.0 µM 53% | [12]; at 1.2 µM 0% | [12]; at 3.7 µM 2% | [12]; at 11.0 µM 21% | [12]; at 33.0 µM 54% | [13]; at 1.2 µM 0% | [13]; at 3.7 µM 4% | [13]; at 11.0 µM 18% | [13]; at 33.0 µM 61% | [14]; at 1.2 µM 2% | [14]; at 3.7 µM 8% | [14]; at 11.0 µM 31% | [16]; at 1.2 µM 6% | [16]; at 3.7 µM 27% | [16]; at 11.0 µM 67%

C[N+](C)(C)CC1CCCC(C[N+](C)(C)C)C1=O (stereo unspecified)
active: [1]; at 100.0 µM 96% | [2]; at 100.0 µM 98% | [3]; at 100.0 µM 99% | [4]; at 100.0 µM 99% | [5]; at 50.0 µM 91.8% | [5]; at 100.0 µM 99% | [6]; at 50.0 µM 99.8% | [6]; at 100.0 µM 98% | [7]; at 100.0 µM 99% | [11]; at 50.0 µM 89.2% | [11]; at 100.0 µM 99% | [13]; at 100.0 µM 99% | [14]; at 100.0 µM 99% | [15]; at 50.0 µM 97.2% | [16]; at 33.0 µM 93% | [16]; at 100.0 µM 98%
inactive: [1]; at 1.2 µM 0% | [1]; at 3.7 µM 1% | [1]; at 11.0 µM 9% | [1]; at 33.0 µM 34% | [2]; at 1.2 µM -1% | [2]; at 3.7 µM 3% | [2]; at 11.0 µM -1% | [2]; at 33.0 µM 13% | [3]; at 1.2 µM -3% | [3]; at 3.7 µM 3% | [3]; at 11.0 µM 13% | [3]; at 33.0 µM 64% | [4]; at 1.2 µM 0% | [4]; at 3.7 µM 2% | [4]; at 11.0 µM 5% | [4]; at 33.0 µM 27% | [5]; at 1.2 µM 2% | [5]; at 3.7 µM -18% | [5]; [17] 1% | [5]; at 11.0 µM 37% | [5]; at 33.0 µM 63% | [5]; [18] 35% | [6]; at 1.2 µM 1% | [6]; at 3.7 µM 5% | [6]; [17] 6% | [6]; at 11.0 µM 10% | [6]; at 33.0 µM 25% | [6]; [18] -19% | [7]; at 1.2 µM -1% | [7]; at 3.7 µM 0% | [7]; at 11.0 µM 8% | [7]; at 33.0 µM 38% | [8]; [17] 3% | [8]; [18] 50% | [8]; at 50.0 µM 68.3% | [9]; at 1.2 µM 0% | [9]; at 3.7 µM 1% | [9]; at 11.0 µM 6% | [9]; at 33.0 µM 12% | [9]; at 100.0 µM 24% | [10]; [17] 6% | [10]; [18] 21% | [10]; at 50.0 µM 25.5% | [11]; at 1.2 µM -1% | [11]; at 3.7 µM 4% | [11]; [17] -45% | [11]; at 11.0 µM 4% | [11]; at 33.0 µM 44% | [11]; [18] 41% | [13]; at 1.2 µM 0% | [13]; at 3.7 µM 3% | [13]; at 11.0 µM 7% | [13]; at 33.0 µM 26% | [14]; at 1.2 µM -1% | [14]; at 3.7 µM 3% | [14]; at 11.0 µM 15% | [14]; at 33.0 µM 64% | [15]; [17] 8% | [15]; [18] 62% | [16]; at 1.2 µM 1% | [16]; at 3.7 µM 13% | [16]; at 11.0 µM 44%

Source: PubChem BioAssay (NCI)
